# PubChem BioAssay AID488969 (Vanderbilt High Throughput Screening Facility, 2010)
# Whole data set: some 110,000 compounds, median “z-score” near -0.1, cut for the highest 2% near 2. The full list was thinned out, with the highest values kept by preference. Calls of active or inactive are those of the source.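 How the source made its calls: active means z-score in the third read window above 3 or below -3; inactive means the rest.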
# Target: Metabotropic glutamate receptor 8 (Rattus norvegicus) (UniProt P70579)
# Sequence (P70579 whole entry, looked up): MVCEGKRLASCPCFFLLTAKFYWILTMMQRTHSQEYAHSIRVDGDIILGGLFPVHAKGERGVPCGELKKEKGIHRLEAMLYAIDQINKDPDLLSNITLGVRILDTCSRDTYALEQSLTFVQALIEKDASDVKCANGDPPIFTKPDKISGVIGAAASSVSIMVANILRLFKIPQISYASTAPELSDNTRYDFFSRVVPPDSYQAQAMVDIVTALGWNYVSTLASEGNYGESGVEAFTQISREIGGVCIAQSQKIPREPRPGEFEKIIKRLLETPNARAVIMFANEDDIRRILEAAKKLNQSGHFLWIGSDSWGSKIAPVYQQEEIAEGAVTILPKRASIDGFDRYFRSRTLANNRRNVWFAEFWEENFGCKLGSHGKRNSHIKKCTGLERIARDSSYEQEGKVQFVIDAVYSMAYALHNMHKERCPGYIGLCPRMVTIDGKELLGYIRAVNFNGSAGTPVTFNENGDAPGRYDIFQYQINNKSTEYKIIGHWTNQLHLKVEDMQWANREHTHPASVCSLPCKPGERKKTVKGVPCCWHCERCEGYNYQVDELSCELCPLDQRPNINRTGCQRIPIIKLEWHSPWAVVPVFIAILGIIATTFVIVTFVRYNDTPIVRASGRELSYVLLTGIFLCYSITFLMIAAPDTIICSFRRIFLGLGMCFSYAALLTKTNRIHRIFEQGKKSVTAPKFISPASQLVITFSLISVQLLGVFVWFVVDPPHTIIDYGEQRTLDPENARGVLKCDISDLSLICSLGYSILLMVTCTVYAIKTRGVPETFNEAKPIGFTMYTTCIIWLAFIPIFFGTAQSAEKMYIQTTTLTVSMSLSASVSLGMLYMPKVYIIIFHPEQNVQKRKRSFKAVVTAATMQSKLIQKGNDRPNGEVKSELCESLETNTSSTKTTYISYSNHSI
# Test: mGluR8 Gi/Go-coupled signaling modulation – cell-based, rat, thallium flux, HTS, primary screen (AID 488969)
# Settings: HEK293 rat mGluR8, GIRK (G protein-gated inwardly rectifying potassium channel) thallium flux, FluoZin2; at 10 µM; stronger effect = higher value; submaximal glutamate (EC20) added with thallium
row,SMILES,z-score
1,COc1ccc(S(=O)(=O)N2CCC(C(=O)NCc3ccccn3)CC2)cc1Cl,-0.477
2,Cc1ccc(NC(=S)NNC(=O)C2CC2c2ccc(C)cc2)cc1 (configuration not stated),1.64
3,O=C(Nc1ccccc1)c1cccnc1N1CCCC1,0.569
4,Cn1c(NC(=O)Cc2ccc(F)cc2)cc(=O)n(C)c1=O,2.79
5,CCOc1ccccc1Nc1ncccc1C(=O)N1CCCC1,1.1
6,CC(C)C1Oc2ccccc2N(CC(=O)NCCCN2C(C)CCCC2C)C1=O (configuration not stated),0.132
7,CCc1ccc2c(c1)C1(NN=C(c3cccc4ccccc34)S1)C(=O)N2 (configuration not stated),4.02 (active)
8,O=C(COc1ccc(C(=S)N2CCOCC2)cc1)N1CCCC1,-0.301
9,COc1ccc(NC(=O)c2cccnc2Sc2ccccc2)c(OC)c1,-0.415
10,COC(=O)c1cn(-c2ccc(Cl)cc2)c(=O)c2ccccc12,-0.29
11,O=C(CSc1nc(C2CC2)nc2ccccc12)N1CCc2ccccc2C1,-0.769
12,CCOC(=O)c1cc2c(nc1N)CC(C)(C)OC2,-0.353
13,Cc1c(Nc2nc3ccccc3nc2NS(=O)(=O)c2ccccc2)c(=O)n(-c2ccccc2)n1C,-0.716
14,CCNc1ccc(S(=O)(=O)N(C)C)cc1NCC(=O)Nc1ccc(Br)cc1F,-0.257
15,CCc1nnc(NC(=O)CSc2nc(-c3ccccc3)cc(-c3ccc(OC)cc3)c2C#N)s1,-0.249
16,O=C(c1ccccc1)C(Sc1ncn[nH]1)c1ccccc1 (configuration not stated),-0.672
17,CCCOc1ccccc1Nc1nnc(C)c(=O)[nH]1,0.409
18,COc1ccc(OC(C)C(=O)Nc2ccccc2C(F)(F)F)cc1 (configuration not stated),-0.114
19,CCOC(=O)C1C(=O)C=C(c2ccc(C)cc2)CC1c1ccco1 (configuration not stated),-0.0925
20,Clc1ccc(-c2cc(-c3nnc4n3CCCCC4)c3ccccc3n2)cc1,2.08
21,COc1ccc(/C=C/C(=O)c2cc(Br)ccc(=O)c2O)cc1,3.14 (active)
22,O=C(OC1CCN(c2ncc(C(F)(F)F)cc2Cl)CC1)c1ccc(Cl)cc1,-0.0974

row,SMILES,z-score
1,CNc1nc(SCc2ccccc2)nc(N2CCOCC2)n1,-0.587
2,O=c1[nH]c2ccccc2n1C1CCCCC1,-1.04
3,COC(=O)c1c(C)[nH]c(C(=O)OCC(=O)NCC(C)C)c1C,-0.00108
4,O=C(NCCCCNC(=O)c1ccc(Cl)s1)c1ccc(Cl)s1,-0.423
5,CCc1nnc(NS(=O)(=O)c2ccc(NC(=S)NC(=O)c3ccc(Br)cc3)cc2)s1,-1.21
6,CCC(=O)NC(=S)Nc1ccc(NC(=O)COc2ccccc2)cc1,0.0565
7,CC(=O)/C=C/c1ccc2ccccc2n1,0.038
8,Nc1nc(CN2CCCCCC2)nc(Nc2ccccc2)n1,0.00781
9,Cc1ccc(C)c(NC(=S)N=Nc2c(O)n(C)c3ccc(S(=O)(=O)N4CCOCC4)cc23)c1,4.13 (active)
10,CCc1cc2c(NCc3ccco3)ncnc2s1,-0.444
11,Cc1ccc(-c2nn(CC(=O)Nc3cccnc3)c(=O)c3ccccc23)cc1,-0.291
12,CC(=O)Nc1ccc(S(=O)(=O)NCC(C)NS(=O)(=O)c2ccc(NC(C)=O)cc2)cc1 (configuration not stated),0.018
13,O=C(Nc1cccc(C(=O)N2CCOCC2)c1)c1ncn[nH]1,-0.145
14,O=C(O)C1CC(=O)n2c(nc3ccccc32)S1 (configuration not stated),0.555
15,O=C(Nn1cnnc1)c1ccccc1CCc1ccccc1,0.0675
16,Cn1nc(CC(=O)Nc2cccc3ncccc23)c2ccccc2c1=O,2.01
17,Cc1cccc(/C=C2\CS/C(=C\c3cccc(C)c3)C2=O)c1,-0.0758
18,Nn1c(SCC(=O)Nc2ccc3c(c2)OCO3)nnc1-c1ccc(Cl)cc1,-0.179
19,Fc1cccc(-n2c(-c3ccco3)nc3nc4ccccc4nc32)c1,3.05 (active)
20,Cc1ccc(N2C(N)=NC(N)=NC23CCCC3)c(C)c1,0.0847
21,COc1ccc(-c2cc(-c3ccc(F)cc3)nc(N3CCN(C)CC3)n2)cc1,0.083
22,Cc1c(C(=O)N/N=C/C(C)C)[nH]c2c([N+](=O)[O-])cccc12,-0.722

row,SMILES,z-score
1,COC(=O)N/N=C/c1cc(C)n(-c2cccc3ccccc23)c1C,0.0823
2,O=C(Cn1nnc(-c2ccccc2)n1)Nc1ccc2c(c1)OCO2,0.199
3,CCc1cccc(NC(=O)Cn2cc3c(n2)CCCC3)c1,0.22
4,OCc1nc2ccccc2n1C/C=C/c1ccccc1,0.00864
5,COc1ccc2cc(Br)ccc2c1CC(=O)NC(C)(C)C,-0.349
6,C/C(CC(=O)Nc1cccc2c1CCCC2)=N\NC(=O)c1cccc2ccccc12,-0.483
7,CCN(CC)C(=S)SCC(=O)Nc1nc(-c2ccccc2)c(-c2ccccc2)o1,-0.0668
8,O=C(Oc1ccc(Br)cc1C(=S)N1CCCC1)c1ccccc1Cl,-0.0754
9,O=C(NC(=S)NCc1ccc(-c2nc3ccccc3s2)cc1)c1ccco1,2.52
10,COc1ccc(C(=O)COC(=O)CNC(=O)c2cc(OC)cc(OC)c2)cc1,-0.208
11,CCCCOC(=O)Nc1ccc(C(N)=O)cc1,0.507
12,CS(=O)(=O)c1ccc2nc(NC(=O)Nc3ccc(Cl)c(Cl)c3)sc2c1,3.23 (active)
13,Cc1nc(C)c(C(=O)Nc2ccc(Oc3ccccc3)cc2)o1,6.45 (active)
14,COc1ccc(N=C/C=C2\C=C(c3ccccc3)OC(C)(C)O2)cc1,-0.461
15,Cc1ccc(Cl)cc1NC(=O)CSC(N)=O,0.476
16,Cc1ccc(C(=O)NNC(=S)NC(=O)c2ccc(Cl)cc2)cc1,7.64 (active)
17,Clc1ccc(-c2nnc3c4ccccc4nc(N4CCOCC4)n23)cc1Cl,-0.168
18,CCOc1ccc(NC(=S)N(CCCN2CCOCC2)Cc2cn(C)c3ccccc23)cc1,-0.232
19,COc1ccccc1NC(=O)COc1ccc(C(F)(F)F)cc1[N+](=O)[O-],4.19 (active)
20,Cc1cccc(C(=O)Nc2nnc(SCC(=O)Nc3ccc4c(c3)oc3ccccc34)s2)c1,-0.242
21,Cc1ccc(-c2csc(NC(=S)NC(=O)c3cccs3)n2)cc1,-0.267
22,CC1CCCC(NC(=S)Nc2ccc(SC(F)F)cc2)C1C (configuration not stated),4.36 (active)

row,SMILES,z-score
1,CCCOc1ccc(C(=O)NNC(=S)NC(C)=O)cc1,0.435
2,S=c1[nH]c2ccc(Cl)cc2[nH]1,0.488
3,Cc1ccc2[nH]c(=O)c(CN(Cc3cccs3)S(=O)(=O)c3ccc4c(c3)OCCO4)cc2c1,0.0485
4,CCn1c(NC(C)=O)nc2ccccc21,-0.0713
5,CCN(CC)CCCn1c(C)cc2c(c1=O)C(c1ccc(OC)c(OC)c1OC)C(C#N)=C(N)O2 (configuration not stated),-0.47
6,O=C(NC(Nc1nc2ccc([N+](=O)[O-])cc2s1)(C(F)(F)F)C(F)(F)F)c1ccccc1Cl,9.65 (active)
7,Cc1ccc(C(=O)NC(=S)Nc2ccccc2C(F)(F)F)c(C)c1,0.996
8,COc1cc(CNc2nc3ccccc3n2C)cc(OC)c1OC,-0.245
9,COCCn1c(CN2CCN(c3ccc(OC)cc3)CC2)nc2c1c(=O)n(C)c(=O)n2C,-0.219
10,CC(=O)NS(=O)(=O)c1ccc(NC(=O)COc2ccc(C(=O)c3ccccc3)cc2)cc1,0.359
11,CC1(C)CC(c2csc(N)n2)CCO1 (configuration not stated),0.945
12,COC(=O)NNC(=O)c1ccc(C)cc1,0.0536
13,O=C(COc1ccccc1)NCCc1cn2ccsc2n1,0.183
14,CCOc1ccccc1C(=O)N[C@H](C(=O)Nc1nc2c(s1)CCCC2)C(C)C,0.39
15,Cc1c(NC(=O)C(C)Sc2nnc(-c3ccccc3)o2)c(=O)n(-c2ccccc2)n1C (configuration not stated),-0.308
16,Fc1cc(Br)ccc1NC(=S)NCCc1ccccc1,7.09 (active)
17,CCc1ccc(/C=C/C(=O)c2ccc(N3CCOCC3)cc2)cc1,0.286
18,CCCCCOc1ccc(C(=O)C(c2ccccc2)N2CCOCC2)cc1 (configuration not stated),0.204
19,CC(C)COP(=O)(OCC(C)C)C(O)c1ccc(F)cc1 (configuration not stated),0.263
20,CCOc1ccccc1NC(=O)c1ccc(F)c(S(=O)(=O)N2CCC3(CC2)OCCO3)c1,2.77
21,Cc1c(NC(=O)C(=O)/C=C(\O)c2ccc(Br)cc2)c(=O)n(-c2ccccc2)n1C,-0.237
22,Fc1ccc(NC(=S)NCCc2ccccc2)c(F)c1F,2.71

row,SMILES,z-score
1,COc1cccc(NC(=O)Cn2cc3c(n2)CCCCC3)c1,2.89
2,CC(C)n1c(-c2ccc(C(C)(C)C)cc2)n[nH]c1=S,8.21 (active)
3,O=C1CCCN1c1ccc(S(=O)(=O)NCCc2ccc(Cl)cc2)cc1,0.203
4,CCN(C(=O)CCN1C(=O)c2ccccc2C1=O)C1CCCCC1,0.156
5,CN1CCC(N(C)C(=S)Nc2ccc(SC(F)F)cc2)CC1,-0.0288
6,CCNC(=O)CSc1nc2cc([N+](=O)[O-])ccc2n1-c1cccc(C(F)(F)F)c1,-0.0324
7,CCN(CC)C(=O)C1CC(=O)OC12CCCCC2 (configuration not stated),-0.477
8,COc1ccc(NC(=O)Nc2ccc(Br)cn2)cc1OC,-0.221
9,Nc1nc2n(n1)C(c1cccs1)CC(c1ccccc1)N2 (configuration not stated),-0.0568
10,O=C(NNC(=O)c1sc2ccccc2c1Cl)Nc1ccc(Cl)cc1,-0.0174
11,Cc1cc(C(=O)CSc2nnc(-c3ccncc3)n2-c2ccccc2)c(C)n1C,4.58 (active)
12,Cc1ccc(OCC(=O)Nc2sc3c(c2C#N)CCC3)cc1C,-0.0369
13,COc1cccc(NC(=S)N/N=C2/CCCCc3ccccc32)c1,8.28 (active)
14,CC(C)COP(=O)(OCC(C)C)C(Nc1ccccc1)c1ccc2c(c1)OCO2 (configuration not stated),-0.389
15,Cc1ccc(C2CC2C(=O)NNC(=S)Nc2ccc(Cl)cc2)cc1 (configuration not stated),4.55 (active)
16,CC1=C(C(=O)NCc2ccccc2)C(c2ccccc2OCC(N)=O)NC(=O)N1 (configuration not stated),0.226
17,CC1CN(S(=O)(=O)c2cccc(C(=O)Nc3ccc4c(c3)CCC4)c2)CC(C)O1 (configuration not stated),-0.053
18,CCc1ccc(C(=O)N2CCCC2)s1,0.0133
19,Cc1ccc(NC(=O)c2cc(NC(=O)CCC(=O)O)ccc2N2CCCCC2)cc1,4.06 (active)
